From ChEMBL document CHEMBL3988442, “University of Dundee, Small-Polar-MMV Screening Library” (2021)
In all, about 48,000 compounds went through this assay and about 13,000 (27%) showed an effect of 50% or more. The list shows a part of the results.

system: Wolbachia pipientis; experiment: Anti-Wolbachia Cell-Based Screen; type: functional; parameters: scale not given: in the data most compounds retested in dose-response had high values; conditions: 5 µM

Structure (SMILES) | Percent Effect [%]
Cc1nc(CNC(=O)N2CCCC(c3ncc[nH]3)C2)sc1C (configuration not stated) | -13.73
NC(=O)NCC(=O)N1CCC(c2cc(-c3ccccc3Cl)n[nH]2)CC1 | 9.084
CCOC(=O)C1(Cc2cccc(Cl)c2)CCCN(Cc2ncc[nH]2)C1 (configuration not stated) | -2.445
Cc1ccc(CN2CCC3(CC2)CN(C(=O)c2cnccn2)CCO3)o1.O=C(O)C(F)(F)F | 98.59
COCCN1CCC(CNC(=O)C2(S(C)(=O)=O)CCCC2)CC1 | -5.804
Cn1ccc(C(=O)N(CC(F)(F)F)c2cccc(Cl)c2)cc1=O | -11.93
Cc1csc(CN2CC[C@H]3C(=O)N(c4cccnc4)CCO[C@H]3C2)n1 | 6.542
Cc1c(NC(=O)C(C)N(C)C)c(=O)n(-c2ccccc2)n1C (configuration not stated) | 117.4
Cc1cc(C)cc(OCCN(C)Cc2ccc(S(=O)(=O)N(C)C)o2)c1 | 89.38
COCCO[C@H]1CCN(c2cc(OC)ncn2)[C@H]1Cc1cnn(C)c1 | -1.257
CNC(=O)c1cc2c(nc1N(C)C)CCN(S(=O)(=O)CC(C)C)CC2.O=C(O)C(F)(F)F | -14.6
COc1ccccc1C(=O)N1CCN(C(=O)CCn2ccnc2)CC1 | 1.871
COCCNC(=O)NCC(C)c1ccccc1OC (configuration not stated) | -10.13
COc1ccc2c(c1)OCC(Cc1cnccc1N)C2 (configuration not stated) | 13.35
O=C(CSCc1ccncc1)NCc1csc(Br)c1 | 146.4
Cc1nnsc1CN1C[C@H]2CC[C@@H]1CN(Cc1ccc(F)cc1)C2 | 24.86
COc1ccccc1N1CCC(CNCc2c(C)nn(C)c2OC)C1 (configuration not stated) | -29.19
COc1ccc(-c2noc([C@@H]3C[C@@H](O)CN3C3CCOCC3)n2)cc1 | 13.77
O=C(NC1CCN(Cc2ccc(F)cc2)CC1)c1ccc2c(c1)CCC2 | -15.84
CN(C)C(=O)NCc1nnc2n1CCN(Cc1cccs1)C2 | -18.34
COc1cccc(CN2CCCC2c2cncc(Nc3nncs3)n2)c1 (configuration not stated) | 147.7
CN1C(=O)C(C)(C)COc2ccc(NS(=O)(=O)Cc3ccccc3)cc21 | 99.35
COCCN1CCC(CNC(=O)C2(C#N)CCCC2)CC1 | -6.048
CN1CC(C(=O)NC(C)(C)C)CC1=O (configuration not stated) | 0.8346
O=S1(=O)COCCN1Cc1cccc(Cl)c1 | -18.09
COc1ccccc1CC(=O)NCc1c(C)nc2cc(=O)[nH]n2c1C | -0.07038

Structure (SMILES) | Percent Effect [%]
Cc1cc(N2CCC(O)(C(=O)O)CC2)nc2ccccc12 | -10.2
O=C(COC1CCCCC1)Nc1ccn(Cc2cccnc2)n1 | 3.333
Cc1ccc2c(c1)C1(CCN(C(=O)C3CC3)CC1)CC2N1CCOCC1.O=C(O)C(F)(F)F (configuration not stated) | 4.954
Cl.c1cnc2c(c1)cc(C1CCOCC1)n2CCN1CCOCC1 | -3.513
c1ccc(Cn2ccnc2CN2CCOC(Cn3cccn3)C2)cc1 (configuration not stated) | 5.197
Cc1cc(C(=O)N2CCCC(c3nccn3Cc3cscn3)C2)on1 (configuration not stated) | -8.995
Cn1cc(-c2ncnc3c2CCN(C(=O)c2cscn2)CC3)cn1 | 121.2
CC(=O)NCCC1CCCCN1S(=O)(=O)c1cccc(F)c1 (configuration not stated) | 85.51
Cc1noc(CNC(=O)NCCOc2ccc(Cl)cc2)n1 | -1.273
CCc1nc(CN2CCCN(CC(=O)Nc3cccnc3)CC2)no1 | 22.91
COC(=O)CNC(=O)c1ccc(OC2CCN(S(C)(=O)=O)CC2)c(Cl)c1 | -7.47
Cc1noc(CCCC(=O)NC(C)c2ccccn2)n1 (configuration not stated) | -13.35
CN1CCN(c2ncnc3c2CCN(C(=O)c2cccn2C)CC3)CC1 | 1.463
CCn1cc(-c2nn3c(C(C)C)nnc3s2)c(C)n1 | 106.3
COc1cccc(-c2noc(-c3ccc(NCC(C)O)nc3)n2)c1OC (configuration not stated) | -13.68
CCOCC1CN(C(=O)c2cnoc2C)Cc2cn(C)nc21.O=C(O)C(F)(F)F (configuration not stated) | -24.2
CC(C)(C)NC(=O)COc1ccc(Oc2ccccn2)cc1 | -9.446
Cn1cc(C(=O)Nc2ccc(CN3CCOCC3)cn2)cn1 | -16.87
Cc1cccc(CNCC2COC3(CCCCC3)O2)c1C (configuration not stated) | 5.002
Cc1nn(CCO)c(C)c1CNC1CCc2c(F)cccc21 (configuration not stated) | 1.037
O=C(c1cscn1)N1CCc2ncnc(-c3ccncc3)c2CC1 | 110.3
O=C(CCCNC(=O)Nc1ccc(F)cc1F)Nc1cn[nH]c1 | -17.8
Cc1cnn(CCCn2c(C)cc(C(F)(F)F)cc2=O)c1 | -18.2
Cc1cc(SCC(=O)O)nc2nn(CC(F)F)c(C)c12 | 120.4
CCOC(=O)Cn1c(=O)c(OCC)nc2cnccc21 | 100.3
CCCn1ncnc1C(C)NC(=O)C1CCN(CC(N)=O)CC1 (configuration not stated) | -16.66
